# Pf growth 96h – inhibits malaria parasite growth, 96 h. P. falciparum luciferase reporter growth, 96 h. Potency, µM (series often up to 28.7 µM), hits mostly inhibitors. actives 6.9% (n = 320,000). AID 504834
#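 P. falciparum expressing integrated firefly luciferase grown in erythrocytes (2% hematocrit, 0.05% parasitemia final) with compounds for 96 hours at 37 C, 5% CO2. Growth inhibition read as loss of luminescence after adding luciferase detection reagent.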
# SARS PLpro yeast – blocks SARS-CoV papain-like protease in a yeast assay; S. cerevisiae expressing SARS-CoV PLpro, growth rescue; actives 0.19% (n = 330,000); Potency, µM (highest dose often 32.9 µM), actives largely listed as activators; calls by dose curve; also: nearly all actives have a fitted effect of over 55% in size
# Sm TGR inh – S. mansoni TGR enzyme inhibition; Potency, µM (highest dose often 114 µM), actives largely listed as inhibitors; Q962Y6; purified TGR, DTNB reduction, TNB absorbance 405 nm; actives 3% (n = 360,000); also: nearly all actives have a fitted effect of over 60% in size
#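 Kinetic colorimetric format: TGR-catalysed, NADPH-driven DTNB reduction monitored via TNB absorbance. Enzyme dispensed at 20 nM; compound exposure 15 min at room temperature before reaction start.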
# Pf growth 48h – inhibits P. falciparum growth in the first generation, 48 h | P. falciparum luciferase growth in erythrocytes, 48 h | Potency, µM (series often up to 28.7 µM), most hits filed as inhibitors | actives 5.9% (n = 310,000) | AID 504832
#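 Cell-based growth assay: transgenic P. falciparum expressing firefly luciferase, cultured in red cells within RPMI 1640 containing 0.5% w/v Albumax, 24 mM bicarbonate and gentamycin. A drop in luciferase activity indicates inhibition.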
# Hits are given with their value; n = inactive; u = inconclusive; x = not tested or not shown; ! = repeats disagree. This is a sample that favours compounds with a hit; in the whole collection about 12% have one here. Unless noted, calls follow the shape of the dose curve; as a rule, active = well fitted curve in the direction sought with a large enough effect; inconclusive = small, poorly fitted or top-dose-only effect, or another doubt; inactive = no such curve, though single readings can be large; an effect the other way counts as inactive or inconclusive.
SMILES,Pf growth 96h,SARS PLpro yeast,Sm TGR inh,Pf growth 48h
Nc1cc(-c2ccc(Cl)cc2)nn1S(=O)(=O)c1ccc(Cl)cc1,3.3µM,n,n,x
COc1ccc(NC(=O)CN(C)C(=O)c2cccc(S(=O)(=O)N3CCN(C)CC3)c2)cc1,n,n,89µM,n
CC(=O)c1cccc(N2C(=O)CC(N3CCN(S(=O)(=O)c4ccccc4F)CC3)C2=O)c1 (stereo not drawn),x,n,x,x
CC(C)Cn1c(N)c(C(=O)COC(=O)c2ccc(F)cc2)c(=O)n(C)c1=O,n,n,n,n
COc1ccccc1CN1CCN(Cc2nc(Cc3ccccc3)no2)CC1,12µM,n,x,u
Cc1ccc(-c2nc3ccc([N+](=O)[O-])cc3[nH]2)cc1,n,n,n,n
Cc1noc(C)c1COC(=O)CCN1c2ccccc2Sc2ccccc21,12µM,n,n,u
O=C(Nc1cc(S(=O)(=O)N2CCCCC2)ccc1N1CCCCC1)c1ccncc1,8.3µM,n,n,9.3µM
CCCNC(=O)/C=C/c1ccc(S(=O)(=O)Nc2ccccc2OC)cc1,9.3µM,n,n,n
CCOC(=O)C(=CNc1cccnc1Oc1ccc(C)c2c1CCC2)C(=O)OCC,8.28µM,n,n,11.7µM
COCCCNC(=S)N1CCN(c2ccc([N+](=O)[O-])cc2)CC1,n,n,n,6.6µM
Cc1cc(CN2CCCC(N3CCc4ccccc4C3)C2)cc(C)c1O (stereo not drawn),10.4µM,n,44.7µM,u
CCN1CCN(Cc2ccc(C)cc2)CC1,5.2µM,n,n,n
CCOc1ccc(CN2CCNC(=O)C2CC(=O)NCc2csc(C)n2)cc1 (stereo not drawn),3.3µM,n,n,n
Fc1ccccc1-c1cc2ncccc2cn1,n,n,32µM,n
Cc1ccccc1CN1CCNC1=O,n,n,n,9.3µM
O=C(COC(=O)Cc1cccs1)NCc1ccc(F)cc1,n,n,n,n
O=C(Cn1nnc(-c2ccccc2F)n1)NCc1ccco1,n,n,44.7µM,n
Cc1cc(C(=O)COC(=O)c2cc(O)c3ccccc3c2O)c(C)n1CC1CCCO1 (stereo not drawn),u,n,20µM,u
CCOC(=O)N1CCN(C(=O)c2ccc3c(c2)N=C(C)c2cc(Cl)ccc2S3)CC1,u,n,n,9.3µM
O=C(Nc1cccc(NC(=O)c2ccc([N+](=O)[O-])o2)c1)c1ccco1,n,n,u,9.28µM
CC(C)Sc1ncc(Cl)c(C(=O)N(Cc2ccc(N(C)C)cc2)C2CCS(=O)(=O)C2)n1 (stereo not drawn),x,x,n,x
O=C1c2ccccc2NC(c2ccco2)N1O (stereo not drawn),n,n,50µM,n
COc1ccc(S(=O)(=O)N2CCOCC2)cc1NC(=O)CSc1nnc2n1CCCCC2,x,n,x,x
CSc1nn(Cc2cccc(Cl)c2)c(N(C(C)=O)C(C)=O)c1S(=O)(=O)c1ccccc1,x,x,n,x
SMILES,Pf growth 96h,SARS PLpro yeast,Sm TGR inh,Pf growth 48h
CCOc1ccc(CN(C)C(=O)CCc2ccc(S(=O)(=O)N3CCCCCC3)cc2)cc1,u,n,n,13µM
O=C(Cn1nnc(-c2ccccc2F)n1)OCC(=O)c1ccccc1,n,n,0.794µM,n
CC(=O)Nc1ccc(C2Nc3cc(C)c(C)cc3NC3=C2C(=O)CC(C)(C)C3)cc1 (stereo not drawn),8.28µM,n,n,n
COc1cccc(C(C(=O)NC(C)(C)C)N(C(=O)CCC(=O)Nc2cc(C)on2)c2ccc3c(c2)OCCO3)c1OC (stereo not drawn),n,n,n,u
COc1cccc(OCc2cc(C(=O)N3CCN(C)C(c4ccccc4)C3)no2)c1 (stereo not drawn),u,n,n,n
CCOC(=O)c1cc2c(=O)n3ccccc3nc2n(CCCOC)c1=NC(C)=O,10.4µM,n,n,n
COc1ccc(CCN2C(=O)c3[nH]nc(-c4ccccc4O)c3C2c2ccccc2)cc1 (stereo not drawn),x,x,n,x
CC1CN(S(=O)(=O)c2cccc(C(=O)N(CCc3ccccc3)Cc3ccccc3)c2)CC(C)O1 (stereo not drawn),u,n,n,2.94µM
COc1ccc(S(=O)(=O)N(C)C)cc1NC(=O)CSC(C)C(=O)Nc1cc(C)on1 (stereo not drawn),u,n,n,n
O=C(CNS(=O)(=O)c1ccccc1)N1CCc2ccccc2C1,n,x,n,n
Cc1cc2nc3s/c(=C/c4ccc(-c5ccccc5C(=O)O)o4)c(=O)n3c2cc1C,n,n,3.55µM,n
N#CCCN(NC1=NS(=O)(=O)c2ccccc21)C(=O)c1ccccc1Br,3.29µM,n,n,n
CCN(C[C@H]1N[C@@](Cc2ccccc2)(C(=O)OC)[C@H]2C(=O)N(C)C(=O)[C@@H]12)C(C)=O,x,n,x,x
CN(C)CCCNC(=S)N(CCN(C)C)Cc1cc2cc3c(cc2[nH]c1=O)OCCO3,u,n,44.7µM,n
COc1ccc(OC)c(-n2c3c(cc(-c4nc(-c5ccc(Cl)cc5)cs4)c2=O)C(=O)CC(C)(C)C3)c1,x,x,n,x
COc1cc(/C=C/C(=O)OCc2csc(CC(=O)Nc3ccc(C)cc3)n2)ccc1OCC#N,13µM,n,n,u
COc1ccccc1N1CCN(C(=O)CSc2n[nH]c(-c3ccccc3Cl)n2)CC1,x,x,n,x
Cc1ccc(/C=c2\sc3n(c2=O)CN(c2cccc(Br)c2)CN=3)o1,u,n,25µM,u
O=C(CNC(=O)c1ccccc1Cl)NCC(c1cccs1)N1CCOCC1 (stereo not drawn),n,n,n,n
CCOC(=O)N1CCC(n2c(SCC(=O)NCc3ccco3)nc3ccsc3c2=O)CC1,u,n,u,13µM
CCC(NC(=S)NC1CCCCC1)c1ccc(C(C)C)cc1 (stereo not drawn),3.3µM,n,n,8.3µM
CCc1ccc2oc(-c3ccc(NC(C)=O)cc3)nc2c1,n,n,n,n
CCOc1ccccc1CNC(=O)c1cnc2sc(N3CCCC3)nn2c1=O,x,x,n,x
Cc1ccc(C2=Nc3ccccc3N=C(C(Cl)Cl)C2)cc1,n,n,35µM,n
CC(C)Oc1ccc(CNC(=O)c2ccc3c(c2)N(C)C(=O)C2CCCCN32)cc1 (stereo not drawn),x,x,n,x
SMILES,Pf growth 96h,SARS PLpro yeast,Sm TGR inh,Pf growth 48h
O=C(/C=C/c1cccc([N+](=O)[O-])c1)Nc1cccc(NC(=O)c2cccs2)c1,4.15µM,n,n,n
CCOC(=O)c1ccccc1NC(=O)CSc1nc2ncccc2[nH]1,x,x,n,x
O=C(Nc1cccc(S(=O)(=O)N2CCCC2)c1)c1cccc(OC(F)F)c1,9.28µM,n,n,u
CCN1CCN(Cc2cc(C(C)(C)C)c(O)c(C(C)(C)C)c2)CC1,n,n,2.8µM,x
COc1ccccc1OCc1nnc(SCC(=O)Nc2ccc(N3CCOCC3)cc2)n1C,n,n,n,n
Cc1cccc(NC(=O)c2ccc(S(=O)(=O)N3CCCCCC3)cc2)n1,u,n,n,u
COc1ccc(CN2CCNC(=O)C2CC(=O)NC2CCCC2)c(OC)c1 (stereo not drawn),n,n,n,u
COCCNC(=O)CN(c1cc(Cl)ccc1OC)S(=O)(=O)c1ccc(C)c([N+](=O)[O-])c1,n,n,x,u
C/C=C(\C)C(=O)O[C@@H]([C@H](O)c1cc2ccc(=O)oc2cc1OC)C(C)(C)O,n,n,n,n
COc1ccc(C(CNC(=O)COc2ccc(Cl)cc2C)N2CCCCC2)cc1 (stereo not drawn),n,n,n,12µM
CSCCC(NC(=O)c1ccc([N+](=O)[O-])cc1Cl)C(=O)OC1CCCCC1=O (stereo not drawn),n,n,u,n
COC(=O)c1cc(CNC(=O)c2ccc(S(=O)(=O)N(C)c3ccccc3)cc2)ccc1OC,12µM,n,n,3.7µM
CCOc1ccccc1NC(=O)c1oc2ccccc2c1NC(=O)C1CC1,u,n,n,u

# Assay outcomes as filed in PubChem BioAssay.
